What all share (test): DAPPL (digital affinity profiling via proximity ligation, sequencing); 10 mM Tris-HCl pH 7.5, 50 mM NaCl, 1 mM DTT, 4% glycerol, room temperature, 30 min; GST-TFs on glutathione beads, 16-mer random dsDNA library, 0.1% formaldehyde crosslink after washing; high values mean tight binding
What all share (conditions): protein: recombinant; tags: N-terminal GST; dsDNA, one strand shown

One assay addresses T1, FLI1 (Homo sapiens, UniProt Q01543 1-452).
T1 sequence: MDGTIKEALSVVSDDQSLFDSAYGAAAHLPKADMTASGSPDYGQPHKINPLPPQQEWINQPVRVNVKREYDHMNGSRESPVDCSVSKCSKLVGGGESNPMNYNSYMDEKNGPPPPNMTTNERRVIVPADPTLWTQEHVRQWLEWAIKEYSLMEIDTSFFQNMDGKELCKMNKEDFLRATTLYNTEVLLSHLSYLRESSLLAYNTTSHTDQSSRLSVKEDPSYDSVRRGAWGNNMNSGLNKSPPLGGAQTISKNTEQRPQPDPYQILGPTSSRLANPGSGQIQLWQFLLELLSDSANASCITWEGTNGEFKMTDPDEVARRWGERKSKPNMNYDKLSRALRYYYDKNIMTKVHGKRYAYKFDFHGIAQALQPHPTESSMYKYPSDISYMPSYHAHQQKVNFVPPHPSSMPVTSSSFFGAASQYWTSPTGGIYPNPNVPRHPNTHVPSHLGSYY
The method, boiled down: (§1)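 Each value of binding signal is a hexamer's read frequency for a factor divided by the same hexamer's frequency in the tag-only sample. Barcoded, bead-captured GST fusions of human transcription factors made in yeast were pooled with that sample and incubated with 200 nmole of a random double-stranded 16-mer DNA library in Tris/NaCl/DTT/glycerol buffer at room temperature for 30 min. Washing, 0.1% formaldehyde crosslinking, proximity ligation, PCR and Illumina NextSeq500 sequencing followed.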

A further assay has as its target T2, GABPA (Homo sapiens, UniProt Q06546 1-454).
T2 sequence: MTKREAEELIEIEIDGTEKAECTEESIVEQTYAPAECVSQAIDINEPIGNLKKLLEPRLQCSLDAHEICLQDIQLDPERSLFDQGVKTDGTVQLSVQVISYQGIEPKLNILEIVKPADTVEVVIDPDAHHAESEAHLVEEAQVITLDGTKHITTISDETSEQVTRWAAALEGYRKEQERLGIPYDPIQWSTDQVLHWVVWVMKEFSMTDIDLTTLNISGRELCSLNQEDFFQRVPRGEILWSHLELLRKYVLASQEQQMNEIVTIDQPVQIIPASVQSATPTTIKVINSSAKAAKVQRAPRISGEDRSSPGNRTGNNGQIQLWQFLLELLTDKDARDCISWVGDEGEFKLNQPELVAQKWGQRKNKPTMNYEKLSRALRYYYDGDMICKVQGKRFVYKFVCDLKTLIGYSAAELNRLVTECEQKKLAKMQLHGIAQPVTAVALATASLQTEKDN
The method, boiled down: as §1

The next assay addresses T3, ERG (Homo sapiens, UniProt P11308 1-479).
T3 sequence: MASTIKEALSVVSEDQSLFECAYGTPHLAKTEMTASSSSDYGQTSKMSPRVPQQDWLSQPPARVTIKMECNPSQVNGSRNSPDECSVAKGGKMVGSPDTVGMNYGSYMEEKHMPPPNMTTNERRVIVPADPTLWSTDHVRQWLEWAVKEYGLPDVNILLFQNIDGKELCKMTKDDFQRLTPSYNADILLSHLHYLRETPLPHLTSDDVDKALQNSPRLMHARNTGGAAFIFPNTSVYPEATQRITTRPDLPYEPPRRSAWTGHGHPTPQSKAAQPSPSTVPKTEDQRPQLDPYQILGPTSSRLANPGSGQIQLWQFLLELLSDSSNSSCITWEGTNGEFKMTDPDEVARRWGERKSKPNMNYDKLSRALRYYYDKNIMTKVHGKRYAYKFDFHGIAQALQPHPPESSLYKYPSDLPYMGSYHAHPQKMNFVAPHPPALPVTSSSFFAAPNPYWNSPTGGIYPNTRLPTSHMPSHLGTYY
In a few lines:
as §1

Another assay deals with ELF1 (Homo sapiens, UniProt P32519 1-619). In a few lines:
as §1

The next assay addresses SPIB (Homo sapiens, UniProt Q01892 1-262). In a few lines: as §1
The target in a further assay is T4, ELK3 (Homo sapiens, UniProt P41970 1-407).
T4 sequence: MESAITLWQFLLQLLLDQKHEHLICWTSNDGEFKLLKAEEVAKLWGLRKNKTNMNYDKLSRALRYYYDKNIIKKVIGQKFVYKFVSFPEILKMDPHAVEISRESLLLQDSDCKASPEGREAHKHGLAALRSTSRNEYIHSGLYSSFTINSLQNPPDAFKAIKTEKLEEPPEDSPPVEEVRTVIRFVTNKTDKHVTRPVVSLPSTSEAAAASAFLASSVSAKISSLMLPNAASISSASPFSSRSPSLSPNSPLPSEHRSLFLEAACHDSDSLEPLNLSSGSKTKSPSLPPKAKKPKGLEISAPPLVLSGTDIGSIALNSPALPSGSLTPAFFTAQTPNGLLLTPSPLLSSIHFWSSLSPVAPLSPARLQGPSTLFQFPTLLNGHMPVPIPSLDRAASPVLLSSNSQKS
The method, boiled down:
as §1

For another assay, the target named is T5, FEV (Homo sapiens, UniProt Q99581 1-238).
T5 sequence: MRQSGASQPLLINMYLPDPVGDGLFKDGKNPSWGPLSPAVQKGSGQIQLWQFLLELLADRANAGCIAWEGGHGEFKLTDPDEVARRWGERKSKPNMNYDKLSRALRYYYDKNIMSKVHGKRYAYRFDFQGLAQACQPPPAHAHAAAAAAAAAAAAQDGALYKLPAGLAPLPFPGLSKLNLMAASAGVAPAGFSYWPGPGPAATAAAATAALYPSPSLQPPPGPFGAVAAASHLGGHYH
In a few lines: as §1

A further assay concerns the target T6, ELK4 (Homo sapiens, UniProt P28324-2 1-405).
T6 sequence: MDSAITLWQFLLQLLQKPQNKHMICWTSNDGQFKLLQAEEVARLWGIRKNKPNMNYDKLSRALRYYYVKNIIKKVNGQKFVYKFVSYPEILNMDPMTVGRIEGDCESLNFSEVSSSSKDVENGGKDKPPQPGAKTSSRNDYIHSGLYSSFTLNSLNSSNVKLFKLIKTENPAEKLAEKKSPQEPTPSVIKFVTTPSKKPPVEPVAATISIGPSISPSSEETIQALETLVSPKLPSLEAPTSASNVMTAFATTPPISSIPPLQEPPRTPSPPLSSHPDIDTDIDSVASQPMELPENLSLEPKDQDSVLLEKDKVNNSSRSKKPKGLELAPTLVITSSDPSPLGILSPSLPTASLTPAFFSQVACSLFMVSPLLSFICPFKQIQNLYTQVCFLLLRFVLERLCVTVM
In a few lines:
as §1

Another assay deals with ETV1 (Homo sapiens, UniProt P50549 1-477). In a few lines: as §1
Chain of ETV1 (P50549 whole entry): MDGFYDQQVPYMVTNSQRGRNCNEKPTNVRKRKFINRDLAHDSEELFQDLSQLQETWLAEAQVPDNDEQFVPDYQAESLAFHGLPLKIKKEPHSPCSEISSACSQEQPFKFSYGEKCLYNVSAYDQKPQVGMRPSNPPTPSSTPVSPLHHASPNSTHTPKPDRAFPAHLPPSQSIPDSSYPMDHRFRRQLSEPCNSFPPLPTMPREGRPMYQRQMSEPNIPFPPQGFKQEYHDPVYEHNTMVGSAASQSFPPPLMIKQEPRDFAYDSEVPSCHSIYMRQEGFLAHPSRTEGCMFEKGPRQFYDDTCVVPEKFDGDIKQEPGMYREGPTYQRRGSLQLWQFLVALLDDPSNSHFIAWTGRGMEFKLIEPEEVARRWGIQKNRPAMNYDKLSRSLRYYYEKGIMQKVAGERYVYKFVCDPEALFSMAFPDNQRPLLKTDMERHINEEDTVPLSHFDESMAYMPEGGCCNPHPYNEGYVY
For a further assay, the target named is T7, ERF (Homo sapiens, UniProt P50548 1-548).
T7 sequence: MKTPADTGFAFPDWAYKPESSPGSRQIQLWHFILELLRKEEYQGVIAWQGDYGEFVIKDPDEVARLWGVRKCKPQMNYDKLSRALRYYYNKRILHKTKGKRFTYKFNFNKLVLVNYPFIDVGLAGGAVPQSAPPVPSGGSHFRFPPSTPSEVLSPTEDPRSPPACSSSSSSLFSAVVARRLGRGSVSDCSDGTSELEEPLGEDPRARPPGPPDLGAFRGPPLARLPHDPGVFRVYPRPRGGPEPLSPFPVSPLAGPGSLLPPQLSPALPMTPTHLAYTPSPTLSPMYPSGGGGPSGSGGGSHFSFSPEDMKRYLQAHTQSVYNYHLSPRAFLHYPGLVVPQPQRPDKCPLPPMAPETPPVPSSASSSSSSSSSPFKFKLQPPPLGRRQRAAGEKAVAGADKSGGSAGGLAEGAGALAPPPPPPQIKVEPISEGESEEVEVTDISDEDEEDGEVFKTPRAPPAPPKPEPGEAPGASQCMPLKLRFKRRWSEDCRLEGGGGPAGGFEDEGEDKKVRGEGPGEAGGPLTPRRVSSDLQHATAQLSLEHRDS
The method, boiled down:
as §1

The next assay has as its target T8, ETV3L (Homo sapiens, UniProt Q6ZN32 1-361).
T8 sequence: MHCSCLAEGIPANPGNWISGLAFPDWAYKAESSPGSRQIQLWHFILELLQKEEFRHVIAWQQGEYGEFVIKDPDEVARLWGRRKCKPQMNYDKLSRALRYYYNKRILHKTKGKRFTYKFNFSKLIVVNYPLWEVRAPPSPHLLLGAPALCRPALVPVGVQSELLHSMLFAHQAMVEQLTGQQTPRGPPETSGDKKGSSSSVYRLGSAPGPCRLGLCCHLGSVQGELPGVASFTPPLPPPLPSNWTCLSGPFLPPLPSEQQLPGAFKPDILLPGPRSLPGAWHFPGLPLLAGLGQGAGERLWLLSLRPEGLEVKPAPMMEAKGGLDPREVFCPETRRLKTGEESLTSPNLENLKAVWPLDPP
In a few lines:
as §1

The target of the next assay is T9, ETS2 (Homo sapiens, UniProt P15036 1-469).
T9 sequence: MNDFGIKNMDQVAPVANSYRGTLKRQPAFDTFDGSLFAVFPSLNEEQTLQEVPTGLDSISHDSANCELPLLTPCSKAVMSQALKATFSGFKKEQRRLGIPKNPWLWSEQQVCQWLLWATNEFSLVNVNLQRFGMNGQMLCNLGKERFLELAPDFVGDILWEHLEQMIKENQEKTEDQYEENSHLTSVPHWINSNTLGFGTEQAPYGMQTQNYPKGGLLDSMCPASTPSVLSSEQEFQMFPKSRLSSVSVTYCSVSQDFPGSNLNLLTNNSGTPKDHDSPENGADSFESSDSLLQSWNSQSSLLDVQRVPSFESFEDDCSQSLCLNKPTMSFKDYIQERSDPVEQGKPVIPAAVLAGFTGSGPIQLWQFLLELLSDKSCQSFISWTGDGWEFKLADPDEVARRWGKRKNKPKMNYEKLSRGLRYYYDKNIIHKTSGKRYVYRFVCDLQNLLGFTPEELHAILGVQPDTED
The method, boiled down:
as §1

A further assay has as its target T10, SPDEF (Homo sapiens, UniProt O95238 1-335).
T10 sequence: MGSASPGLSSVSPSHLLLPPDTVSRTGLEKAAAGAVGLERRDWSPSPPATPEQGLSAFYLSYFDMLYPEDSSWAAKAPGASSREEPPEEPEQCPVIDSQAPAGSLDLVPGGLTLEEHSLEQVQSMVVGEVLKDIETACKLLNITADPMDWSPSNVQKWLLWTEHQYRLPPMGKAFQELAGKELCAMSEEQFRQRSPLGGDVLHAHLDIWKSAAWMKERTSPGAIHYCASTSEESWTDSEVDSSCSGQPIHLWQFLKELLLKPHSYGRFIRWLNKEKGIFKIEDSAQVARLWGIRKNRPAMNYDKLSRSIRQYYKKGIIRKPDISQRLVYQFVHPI
In a few lines:
as §1

Chain of SPIB (Q01892 whole entry): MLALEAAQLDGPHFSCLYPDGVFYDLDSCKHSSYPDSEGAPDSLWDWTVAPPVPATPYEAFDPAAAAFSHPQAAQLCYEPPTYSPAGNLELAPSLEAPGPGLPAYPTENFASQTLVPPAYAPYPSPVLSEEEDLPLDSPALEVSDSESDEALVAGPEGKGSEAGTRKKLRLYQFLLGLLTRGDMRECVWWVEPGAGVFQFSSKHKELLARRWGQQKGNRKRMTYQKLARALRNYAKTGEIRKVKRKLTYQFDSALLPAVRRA
Chain of ELF1 (P32519 whole entry): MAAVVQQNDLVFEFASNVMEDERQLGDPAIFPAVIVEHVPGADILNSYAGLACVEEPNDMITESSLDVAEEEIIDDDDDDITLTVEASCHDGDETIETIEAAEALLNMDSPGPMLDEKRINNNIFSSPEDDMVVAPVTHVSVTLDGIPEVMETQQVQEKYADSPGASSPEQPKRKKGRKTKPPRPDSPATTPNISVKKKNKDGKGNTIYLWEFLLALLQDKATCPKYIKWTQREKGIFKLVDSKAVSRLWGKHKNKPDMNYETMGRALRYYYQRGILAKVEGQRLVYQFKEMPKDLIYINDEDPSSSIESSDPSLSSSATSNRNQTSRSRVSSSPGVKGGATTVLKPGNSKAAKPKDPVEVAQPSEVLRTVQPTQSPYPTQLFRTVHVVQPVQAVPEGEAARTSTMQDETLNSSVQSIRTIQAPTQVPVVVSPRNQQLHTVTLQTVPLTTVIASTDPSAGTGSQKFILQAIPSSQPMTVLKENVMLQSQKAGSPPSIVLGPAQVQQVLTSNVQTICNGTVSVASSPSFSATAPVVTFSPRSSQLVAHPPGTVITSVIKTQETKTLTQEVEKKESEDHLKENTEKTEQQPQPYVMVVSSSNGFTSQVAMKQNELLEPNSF

In the case of CGGGCT, the binding signal is 1.05 fold enrichment (6-mer frequency, TF over GST control) with FLI1; 1.05 fold enrichment (6-mer frequency, TF over GST control) with GABPA; 1.02 fold enrichment (6-mer frequency, TF over GST control) with ERG; 1.04 fold enrichment (6-mer frequency, TF over GST control) in the assay with ELF1; 1.13 fold enrichment (6-mer frequency, TF over GST control) in the assay with SPIB; 1.14 fold enrichment (6-mer frequency, TF over GST control) in the assay with ELK3. For the same sequence, the binding signal is 1.01 fold enrichment (6-mer frequency, TF over GST control) with FEV; 1.18 fold enrichment (6-mer frequency, TF over GST control) with ELK4; 1.07 fold enrichment (6-mer frequency, TF over GST control) with ETV1; 1.05 fold enrichment (6-mer frequency, TF over GST control) in the assay with ERF; 1.01 fold enrichment (6-mer frequency, TF over GST control) in the assay with ETV3L; 1.07 fold enrichment (6-mer frequency, TF over GST control) with ETS2. The binding signal in the assay with SPDEF is 1.07 fold enrichment (6-mer frequency, TF over GST control).

Source of the values: article PMC7862700, “An all-to-all approach to the identification of sequence-specific readers for epigenetic DNA modifications on cytosine”.
